Data on one compound can be found in PubChem BioAssay AID1159580 (chemical genetic matrix, 2015).

This assay can be described thus: chemical genetic growth profiling, strain panel (AID 1159580).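 Also: tested at 20 µM; growth read once vehicle control cultures reached saturation at 30 °C; 1 = growth at the plate median or of vehicle wells; lower values mean less growth of the strain.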 The settings on record: S. cerevisiae deletion strains, growth OD.

The whole screen tested about 5,500 compounds, of which about 2,000 (36%) were called active. Not shown: some 18% with an inconclusive outcome. Some of the results follow. A number with no mark means an inactive call. Rule as the data show it: active = normalized growth mostly below about 0.91 (no sharp cut-off); inconclusive = no clear call, values can overlap the other calls; inactive = mostly above about 0.92.

`CCCCCCN(CCCCCC)C(=O)Cc1c(-c2ccc(F)cc2)[nH]c2ccccc12`: the normalized growth reads like this: (locus YAL013W, strain DEP1, active compounds read low) 1.03; (locus YAL040C, strain CLN3, active compounds read low) 1.03; (locus YCL061C, strain MRC1 (second series), active compounds read low) 1; (locus YDR363W, strain ESC2, active compounds read low) 1.01; (locus YER002W, strain NOP16, active compounds read low) 1.02; (locus YGR229C, strain SMI1, active compounds read low) 1.04. Besides, the normalized growth runs as follows: (locus YMR263W, strain SAP30, active compounds read low) 1; (locus YMR307W, strain GAS1, active compounds read low) 0.996; (locus YNL128W, strain TEP1, active compounds read low) 1.12 [resistant] (active); (locus YNL175C, strain NOP13, active compounds read low) 1.15 [resistant] (active); (locus YNL224C, strain SQS1, active compounds read low) 1.07; (locus YOR083W, strain WHI5 (second series), active compounds read low) 1.12. Moreover, the normalized growth (locus YPL241C, strain CIN2, active compounds read low) was 1.
